# Several values for one entry are separate records, joined by “and”; a condition that tells them apart may be missing. Equal entries are not always repeated. Results filed as inconclusive are left out. Where a call stands in place of a potency, no number is given. Values without a mark were called inactive. Activity calls are given as the source filed them. Calls come from the whole dose curve; as a rule, active = well fitted curve in the direction sought with a large enough effect; inconclusive = small, poorly fitted or top-dose-only effect, or another doubt; inactive = no such curve, though single readings can be large; an effect the other way counts as inactive or inconclusive.
# What was measured:
# HEK293 = assay: Cytotoxic Profiling of Annotated Libraries Using Quantitative High-Throughput Screening (AID 1296008); details: Five cell lines viability, CellTiter-Glo ATP luminescence, 48-72 h; max response: stronger effect = lower value; note: nearly all actives have a fitted effect of over 60% in size; note: potency is the fitted concentration of half-maximal effect
# Procedure, shortened: (§1)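 Cells exposed to compounds for 48 or 72 hr at 37 degrees Celsius. Viability read as ATP-coupled luminescence with CellTiter-Glo after 10 min at room temperature.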
# HaCat [1] = assay: as above; details: Five cell lines viability, CellTiter-Glo ATP luminescence, 48-72 h; max response: stronger effect = lower value
# Procedure, shortened: as §1
# KB-3-1 = assay: as above; details: Five cell lines viability, CellTiter-Glo ATP luminescence, 48-72 h; max response: stronger effect = lower value
# Procedure, shortened: as §1
# NIH3T3 [2] = assay: as above; details: Five cell lines viability, CellTiter-Glo ATP luminescence, 48-72 h; max response: stronger effect = lower value
# Procedure, shortened: as §1
# MCC-13 = assay: qHTS assay to identify novel small-molecules to repurpose for Merkel cell carcinoma treatment (AID 1296009); details: MCC and control cell lines, CellTiter-Glo viability, 72 h; series mostly up to 46 µM; note: nearly all actives have a fitted effect of over 60% in size; note: potency is the fitted concentration of half-maximal effect
# Procedure, shortened: (§2)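 Dose-response viability screen; 72 hr exposure at 37 degree celsius; CellTiter-Glo added, 10 min room temperature, luminescence read; RLUs scaled between no-cell and DMSO wells.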
# MKL-1 = assay: as above; details: MCC and control cell lines, CellTiter-Glo viability, 72 h; series mostly up to 46 µM
# Procedure, shortened: as §2
# MKL-2 = assay: as above; details: MCC and control cell lines, CellTiter-Glo viability, 72 h; series mostly up to 46 µM
# Procedure, shortened: as §2
# UISO = assay: as above; details: MCC and control cell lines, CellTiter-Glo viability, 72 h; series mostly up to 46 µM
# Procedure, shortened: as §2
# WaGa = assay: as above; details: MCC and control cell lines, CellTiter-Glo viability, 72 h; series mostly up to 46 µM
# Procedure, shortened: as §2
# C33A = assay: Primary qHTS to identify gynecologic anti-cancer compounds using libraries of approved drugs and bioactive compounds (AID 1345084); details: Gynecologic cancer cell panel viability, ATPlite luminescence, 48 h; series mostly up to 57.5 µM; note: nearly all actives have a fitted effect of over 55% in size
# Procedure, shortened: (§3)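 Five-point cytotoxicity, 48 h drug exposure at 37 C, 5% CO2, on cells seeded 16 h beforehand. ATP content read by ATPlite luminescence.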
# CAOV3 = assay: as above; details: Gynecologic cancer cell panel viability, ATPlite luminescence, 48 h; series mostly up to 57.5 µM
# Procedure, shortened: as §3
# CASKI = assay: as above; details: Gynecologic cancer cell panel viability, ATPlite luminescence, 48 h; series mostly up to 57.5 µM
# Procedure, shortened: as §3
# Es-2 = assay: as above; details: Gynecologic cancer cell panel viability, ATPlite luminescence, 48 h; series mostly up to 57.5 µM
# Procedure, shortened: as §3
# HeLa = assay: as above; details: Gynecologic cancer cell panel viability, ATPlite luminescence, 48 h; series mostly up to 57.5 µM
# Procedure, shortened: as §3
# Hek293T [3] = assay: as above; details: Gynecologic cancer cell panel viability, ATPlite luminescence, 48 h, control line for the selectivity index; series mostly up to 57.5 µM
# Procedure, shortened: as §3
# JEG-3 = assay: as above; details: Gynecologic cancer cell panel viability, ATPlite luminescence, 48 h; series mostly up to 57.5 µM
# Procedure, shortened: as §3
# MCC-26 = assay: qHTS assay to identify novel small-molecules to repurpose for Merkel cell carcinoma treatment (AID 1296009); details: MCC and control cell lines, CellTiter-Glo viability, 72 h; series mostly up to 46 µM; note: nearly all actives have a fitted effect of over 60% in size; note: potency is the fitted concentration of half-maximal effect
# Procedure, shortened: as §2
# HACAT [4] = assay: as above; details: MCC and control cell lines, CellTiter-Glo viability, 72 h; at 44.8 µM (top of the series) unless noted
# Procedure, shortened: as §2
# HEK293T [5] = assay: as above; details: MCC and control cell lines, CellTiter-Glo viability, 72 h; at 44.8 µM (top of the series)
# Procedure, shortened: as §2
# NIH3T3 [6] = assay: as above; details: MCC and control cell lines, CellTiter-Glo viability, 72 h; at 44.8 µM (top of the series) unless noted
# Procedure, shortened: as §2
compound,measurement,setting,value
CC(C)(C)c1ccc(C(O)CCCN2CCC(C(O)(c3ccccc3)c3ccccc3)CC2)cc1 (centres undefined),max response,HEK293,-7.01%
same,max response,HaCat [1],1.94%
same,max response,KB-3-1,-14.6% and -4.64%
same,max response,NIH3T3 [2],-3.57%
same,Potency,MCC-13,inactive
same,Potency,MKL-1,inactive
same,Potency,MKL-2,inactive
same,Potency,UISO,inactive
same,Potency,WaGa,inactive
same,Potency,C33A,inactive
same,Potency,CAOV3,inactive
same,Potency,CASKI,inactive
same,Potency,Es-2,inactive
same,Potency,HeLa,inactive
same,Potency,Hek293T [3],inactive
same,Potency,JEG-3,inactive
CN(C)c1cc(NC(=O)CNC(C)(C)C)c(O)c2c1C[C@@H]1C[C@H]3[C@H](N(C)C)C(=O)C(C(N)=O)=C(O)[C@@]3(O)C(=O)C1=C2O,max response,HEK293,4.51%
same,max response,HaCat [1],1.33%
same,max response,KB-3-1,-10.5%
same,Potency,MCC-13,inactive
same,Potency,MCC-26,inactive
same,Potency,MKL-1,inactive
same,Potency,MKL-2,inactive
same,Potency,UISO,inactive
same,Potency,WaGa,inactive
same,Potency,C33A,inactive
same,Potency,CAOV3,inactive
same,Potency,CASKI,inactive
same,Potency,Es-2,inactive
same,Potency,HeLa,inactive
same,Potency,Hek293T [3],inactive
same,Potency,JEG-3,inactive
O=C(O)c1ccc(-c2c[nH]c3ncc(-c4ccccc4)cc23)cc1C1CCCC1,outcome,HEK293,inactive
same,outcome,HaCat [1],inactive
same,outcome,KB-3-1,inactive
same,outcome,HACAT [4],inactive
same,outcome,HEK293T [5],inactive
same,Potency,MCC-13,inactive
same,Potency,MCC-26,inactive
same,Potency,MKL-1,inactive
same,Potency,UISO,inactive
same,Potency,WaGa,inactive
CC(=Cc1ccccc1)C=C1SC(=S)N(CC(=O)O)C1=O,max response,HEK293,-4.91%
same,outcome,HaCat [1],inactive
same,max response,KB-3-1,-2.93%
same,outcome,HACAT [4],inactive
same,Potency,MCC-13,inactive
same,Potency,MCC-26,inactive
same,Potency,MKL-1,inactive
same,Potency,MKL-2,inactive
same,outcome,NIH3T3 [6],inactive
same,Potency,UISO,inactive
same,Potency,WaGa,inactive
N[C@H](CSC(c1ccccc1)(c1ccccc1)c1ccccc1)C(=O)O,Potency,HEK293,9.35 µM (active)
same,outcome,HaCat [1],inactive
same,Potency,NIH3T3 [2],26.4 µM (active)
same,outcome,HACAT [4],inactive
same,Potency,MCC-26,inactive
Cc1[nH]c(C=C2C(=O)Nc3ccc(S(=O)(=O)Cc4c(Cl)cccc4Cl)cc32)c(C)c1C(=O)N1CCC[C@H]1CN1CCCC1,Potency,HEK293,23.5 µM (active)
same,max response,HaCat [1],-4.31%
same,max response,KB-3-1,1.95%
same,Potency,MCC-13,inactive
same,Potency,MCC-26,inactive
same,Potency,MKL-1,18.7 µM (active)
same,Potency,MKL-2,3.72 µM (active)
same,Potency,UISO,inactive
O=C(NCc1ccccc1)c1csc(Nc2ccncn2)n1,Potency,HEK293,5.26 µM (active)
same,outcome,HaCat [1],inactive
same,max response,KB-3-1,3.38% and -16.6%
same,outcome,HACAT [4],inactive
same,Potency,MKL-1,8.33 µM (active)
same,Potency,UISO,23.5 µM (active)
same,Potency,C33A,inactive
same,Potency,CASKI,inactive
same,Potency,Es-2,inactive
same,Potency,HeLa,inactive
same,Potency,Hek293T [3],inactive
same,Potency,JEG-3,inactive
NC(=O)c1cnc(-c2ccc(C3(N)CCC3)cc2)c(-c2ccccc2)c1,Potency,HEK293,23.5 µM (active) and 18.4 µM (active)
same,max response,HaCat [1],-22.7%
same,max response,KB-3-1,-11.5%
same,Potency,MCC-13,inactive
same,Potency,MCC-26,inactive
same,Potency,MKL-1,inactive
same,Potency,MKL-2,inactive
same,Potency,UISO,inactive
same,Potency,WaGa,inactive
same,Potency,Es-2,inactive
same,Potency,HeLa,inactive
same,Potency,Hek293T [3],inactive
same,Potency,JEG-3,inactive
COc1ccc(-c2nc(N3CCOCC3)c3sc(CN(C)c4ncc(C(=O)NO)cn4)cc3n2)cn1,Potency,HEK293,0.0166 µM (active)
same,Potency,HaCat [1],0.148 µM (active)
same,Potency,KB-3-1,0.0264 µM (active)
same,Potency,NIH3T3 [2],0.118 µM (active)
same,Potency,MCC-13,0.0662 µM (active)
same,Potency,UISO,0.0235 µM (active)
same,Potency,WaGa,0.0026 µM (active)
CCOC(CN1C(=O)[C@](CC(=O)Nc2ccc(C)cc2)(NC(=O)Nc2ccc(C)cc2)c2ccccc21)OCC,max response,HEK293,-3.95%
same,max response,HaCat [1],-19.2%
same,max response,KB-3-1,-11%
same,max response,NIH3T3 [2],-3.18%
same,Potency,MCC-13,inactive
same,Potency,MKL-1,inactive
same,Potency,UISO,inactive
same,Potency,WaGa,inactive
O=C(O)c1c(Cl)c(Cl)c(Cl)c(Cl)c1-c1c2cc(I)c(=O)c(I)c-2oc2c(I)c(O)c(I)cc12,max response,HEK293,-16.1%
same,outcome,HaCat [1],inactive
same,max response,NIH3T3 [2],-19.3%
same,outcome,HACAT [4],inactive
same,Potency,UISO,inactive
COc1cc2nc(-c3ccc(N4CCN(C)CC4)cc3)nc(NCCN3CCOCC3)c2cc1OC,Potency,HEK293,5.8 µM (active)
same,Potency,HaCat [1],0.935 µM (active)
same,Potency,KB-3-1,0.0662 µM (active)
same,Potency,MCC-13,9.35 µM (active)
same,Potency,MCC-26,9.35 µM (active)
same,Potency,MKL-1,0.0235 µM (active)
same,Potency,MKL-2,0.105 µM (active)
same,Potency,UISO,0.118 µM (active)
same,Potency,WaGa,0.118 µM (active)
same,Potency,C33A,inactive
same,Potency,Es-2,inactive
same,Potency,HeLa,inactive
same,Potency,Hek293T [3],inactive
same,Potency,JEG-3,inactive
Nc1ncnc2c1ncn2[C@@H]1O[C@@H](CO)[C@H](O)[C@H]1O,outcome,HEK293,inactive
same,outcome,HaCat [1],inactive
same,outcome,KB-3-1,inactive
same,outcome,HACAT [4],inactive
same,outcome,HEK293T [5],inactive
same,Potency,MCC-13,inactive
same,Potency,MKL-1,inactive
same,Potency,MKL-2,inactive
same,Potency,UISO,inactive
same,Potency,WaGa,inactive
CC=CC(=O)N(CC)c1ccccc1C,outcome,HEK293,inactive
same,outcome,HaCat [1],inactive
same,max response,KB-3-1,2.01%
same,outcome,HACAT [4],inactive
same,outcome,HEK293T [5],inactive
same,Potency,MCC-13,inactive
same,Potency,MCC-26,inactive
same,Potency,MKL-1,inactive
same,Potency,MKL-2,inactive
same,Potency,UISO,inactive
O=C(O)c1cc(O)c2c(c1)C(=O)c1cccc(O)c1C2=O,max response,HEK293,-16.6%
same,outcome,HaCat [1],inactive
same,max response,KB-3-1,0.608%
same,outcome,HACAT [4],inactive [at 92 µM]
same,Potency,MCC-13,inactive
same,Potency,MCC-26,inactive
same,Potency,MKL-1,inactive
same,Potency,MKL-2,inactive
same,Potency,WaGa,inactive
